Data taken from PubChem BioAssay AID1117290 (Broad Institute, 2014).
Potency and affinity values are given separately. Activity calls are given as the source filed them.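 How the source made its calls: active means every replicate test called active, each showing a drop in signal with a fitted potency within twice the top tested dose; inconclusive means tests disagree, or fits are weak, flat midrange or poor; inactive means every test flat, rising or fitted past the limit.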

assay: lung carcinoma cell viability loss – CellTiter-Glo luminescence, dry powder, set 18, cytotoxicity control, dose response (AID 1117290); conditions: A549 viability, CellTiter-Glo ATP luminescence, 72 h; series mostly up to 26 µM

Structure (SMILES) | outcome
O=S(=O)(Nc1cc(C(F)(F)F)ccc1N1CCCCC1)c1cc(Cl)cc(Cl)c1 | inactive
CC(=O)N1CCN(C(=O)C2(NC(=O)NCCc3ccccc3)CCCCC2)CC1 | inactive
Cc1ccccc1S(=O)(=O)Nc1cc(C(F)(F)F)ccc1N1CCCCC1 | inactive
CC(=O)N1CCN(C(=O)CNC(=O)Nc2ccc(C)cc2)CC1 | inactive
COc1ccc(C(=O)O)cc1S(=O)(=O)Nc1cccc(N2CCCCC2)c1C(F)(F)F | inactive
CC(=O)N1CCN(C(=O)C2(NC(=O)Nc3ccc(C)cc3)CC2)CC1 | inactive
Cc1ccc(NC(=O)NC2(C(=O)N3CCOCC3)CCCCC2)cc1 | inactive
COc1ccc(C(=O)Nc2cc(C(F)(F)F)ccc2N2CCOCC2)cc1S(=O)(=O)O | inactive
COc1ccc(C(=O)O)cc1S(=O)(=O)N1CCN(c2ccc(C(F)(F)F)cc2N)CC1 | inactive
O=S(=O)(Nc1cc(C(F)(F)F)ccc1N1CCCCC1)c1ccc(F)cc1 | inactive
CC(=O)N1CCN(C(=O)C2(NC(=O)Nc3ccc(C(C)C)cc3)CCCC2)CC1 | inactive
CC(=O)N1CCN(C(=O)C2(NC(=O)Nc3cccc(C(F)(F)F)c3)CCCCC2)CC1 | inactive
O=[N+]([O-])c1cccc(S(=O)(=O)Nc2cc(C(F)(F)F)ccc2N2CCCCC2)c1 | inactive
O=S(=O)(Nc1cc(C(F)(F)F)ccc1N1CCCCC1)c1ccc(-c2ccccc2)cc1 | inactive
CC(=O)N1CCN(C(=O)C2(NC(=O)Nc3ccccc3C(F)(F)F)CCCCC2)CC1 | inactive
COc1ccc(C(=O)Nc2cc(C(F)(F)F)ccc2N2CCCCC2)cc1S(=O)(=O)O | inactive
CC(=O)N1CCN(C(=O)C2(NC(=O)Nc3ccc(C(F)(F)F)cc3)CCCCC2)CC1 | inactive
COc1ccc(C(=O)Nc2ccccc2N2CCCCC2)cc1S(=O)(=O)O | inactive
O=S(=O)(Nc1cc(C(F)(F)F)ccc1N1CCCCC1)c1ccc(C(F)(F)F)cc1 | inactive
Cc1ccc(NC(=O)NC2(C(=O)N3CCN(c4ccccc4)CC3)CCCCC2)cc1 | inactive
CC(=O)N1CCN(C(=O)C2(NC(=O)Nc3ccc(C(F)(F)F)cc3)CCCC2)CC1 | inactive
COc1ccc(C(=O)O)cc1S(=O)(=O)Nc1cc(C(F)(F)F)ccc1N1CCOCC1 | inactive
CC(=O)N1CCN(C(=O)C2(NC(=O)Nc3ccc(C(C)C)cc3)CCCCC2)CC1 | inactive
CC(=O)N1CCN(C(=O)C2(NC(=O)Nc3ccccc3)CCCC2)CC1 | inactive
O=C(Nc1cc(C(F)(F)F)ccc1N1CCCCC1)c1ccc(S(=O)(=O)O)cc1 | inactive
Cc1ccc(NC(=O)NC2(C(=O)N3CCNCC3)CCCCC2)cc1 | inactive
